The whole screen tested about 300,000 compounds, of which about 3,200 (1.1%) were called active.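 How the source made its calls: active means inhibition above the campaign mean inhibition plus 3 SD (cut at about 35% in these data); inactive means the rest.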 This excerpt belongs to a sample that is enriched for actives.

The target in the assay is Glutathione S-transferase omega-1 (Homo sapiens) (UniProt P78417). Nature of the assay: human GSTO1 enzyme inhibition – biochemical, fluorescence polarization, counter-screen for RBBP9 inhibitor project, primary screen (AID 1974).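 Further: 0% = GSTO1-1 with DMSO and 100% = wells lacking GSTO1-1 enzyme.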 The conditions noted are these: recombinant GSTO1, activity-based probe fluorescence polarization; at 5.96 µM; hits give high values. (In general: Polarisation of emitted light reports the rotation of a fluorescent probe.)
Sequence of Glutathione S-transferase omega-1 (Homo sapiens) (P78417 whole entry, looked up): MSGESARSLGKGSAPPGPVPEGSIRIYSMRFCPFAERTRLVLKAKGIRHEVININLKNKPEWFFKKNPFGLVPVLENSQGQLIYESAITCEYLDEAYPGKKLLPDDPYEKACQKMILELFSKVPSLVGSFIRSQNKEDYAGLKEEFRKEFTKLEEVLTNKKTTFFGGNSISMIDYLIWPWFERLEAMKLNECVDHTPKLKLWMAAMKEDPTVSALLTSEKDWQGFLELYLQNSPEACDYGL
What is called inhibition is the relative decrease from the control value, in per cent. Regarding `COc1cc(Cn2c(N)c(C(=O)NCc3ccco3)c3nc4ccccc4nc32)cc(OC)c1OC`, the inhibition was -1.75% (inactive).
Then `O=C(O)COc1ccccc1/C=C1\C(=O)NC(=O)N(CCC2=CCCCC2)C1=O`, with 41.1% (active).
Then `COc1cc2nc(N3CCN(C(=O)[C@@H]4CCCO4)CC3)nc(N)c2cc1OC`, with 3.62% (inactive); and `O=c1c2ccccc2nc(/C=C/c2ccco2)n1-c1ccccc1O`, with -8.4% (inactive); and `Cc1ccc(-n2c(-c3ccc([N+](=O)[O-])cc3)nc3ccccc3c2=O)cc1`, with 5.91% (inactive).
Consider `N#CC1=C(N)Oc2c(c(=O)oc3ccccc23)C1c1ccccc1OC(=O)c1cccs1` (stereo not given), for which the inhibition is -8.89% (inactive).
For the compound `CCOC(=O)c1c(N)n(CCN2CCOCC2)c2nc3ccccc3nc12`, the inhibition is -0.71% (inactive).
Consider `O=C1NC(=O)N(c2ccccc2)C(=O)/C1=C/c1ccc([N+](=O)[O-])s1`, for which the inhibition is 38.7% (active).
Then `Cc1cc(C)cc(NC(=S)NC2CC3CCCC(C2)N3Cc2cccs2)c1` (stereo not given), with 0.82% (inactive).
Then `CCN(CC)CCOC(=O)c1cc2cc(COC)ccc2o1`, with 0.13% (inactive).
With `Cc1ccc(N2C(=O)NC(=O)C(CCc3ccncc3)(Cc3cccc(Cl)c3Cl)C2=O)cc1` (stereo not given), the inhibition is -2.83% (inactive).
As for `CC(=O)Nc1ccccc1C(=O)OCC(=O)c1cccc2ccccc12`, the inhibition is -2.14% (inactive).
As for `CCNc1nc2[nH]c(=O)c3c(c2s1)OC(N)=C(C#N)C3c1cccs1` (stereo not given), the inhibition was 40.5% (active).
Regarding `COc1cccc(N2C(=O)NC(=O)/C(=C\c3cn(C)c4ccccc34)C2=O)c1`, the inhibition was -0.1% (inactive).
Then `Cc1cccc(N2C(=O)NC(=O)/C(=C\c3cnn(-c4ccccc4)c3)C2=O)c1`, with -2.05% (inactive).
Take `CCOC(=O)c1c(N)n(Cc2ccccc2)c2nc3ccccc3nc12`: the inhibition is 77.2% (active).
In the case of `O=C1NC(=O)N(CCc2ccc(F)cc2)C(=O)/C1=C/C=C/c1ccccc1` it was -7.53% (inactive).
For `CCN1c2nc3c(C)cccn3c(=O)c2CC2(C(=O)N(C)C(=O)N(C)C2=O)C1C` (stereo not given), the inhibition was -4.29% (inactive).
As to `O=C1NC(=O)N(Cc2ccco2)C(=O)/C1=C\c1cccn1CCOc1ccccc1`, the inhibition was 18.6% (inactive).
Take `CCCCCCN=C(CC)c1c(O)n(CCCC)c(=O)[nH]c1=O`: the inhibition was -0.65% (inactive).

These data come from PubChem BioAssay AID1974 (The Scripps Research Institute Molecular Screening Center, 2009).
